Each structure is given as a SMILES string. Values joined by “and” are separate entries in the source; they are usually repeats but may differ in a detail not shown here. Equal values may be shown once. Some compounds were tested as several samples or in several runs, with calls that do not always agree. Active and inactive are the calls of the source. Rule for the calls: active = hit-call score of the fitted dose curve at least 0.9, where 1 is the maximum; inactive = score below 0.9.

Read-out in the assay: CD40, CD40 (gene 958)
The assay is described as follows: BSK_LPS_CD40: BioMAP Diversity Plus: LPS Assay for CD40 Biomarker Activity (AID 2283076). As to conditions: primary human HUVEC with PBMC; actives raise or lower the signal. As to the method: BSK_LPS is a cell-based, multiplexed-readout assay that uses umbilical vein endothelium and peripheral blood mononuclear cells, a human vascular primary cell co-culture, with measurements taken at 24 hours after chemical dosing in a 96-well plate.BSK_LPS_CD40 is an assay component measured in the BSK_LPS assay. It measures CD40 antibody related to regulation of gene expression using ELISA technology.Data from the assay component BSK_LPS_CD40 was analyzed into 1 assay endpoint. This assay endpoint, BSK_LPS_CD40, was analyzed with bidirectional fitting relative to DMSO as the negative control and baseline of activity. Using a type of binding reporter, gain or loss-of-signal activity can be used to understand changes in the signaling as they relate to the gene CD40. Furthermore, this assay endpoint can be referred to as a primary readout, because this assay has produced multiple assay endpoints where this one serves a signaling function. To generalize the intended target to other relatable targets, this assay endpoint is annotated to the cytokine intended target family, where the subfamily is inflammatory factor.
The levels of cell surface (or secreted, indicated by the prefix "s") biomarker endpoints were measured by ELISA. Overt cytotoxicity to cells in confluent adherent cultures (all systems other than the BT system) was assessed by measuring total protein levels using sulforhodamine B (SRB) staining in parallel cultures at the time of biomarker measurements, indicated as SRB endpoints. For proliferation assays for adherent cell types, individual cell types are cultured at sub-confluence and relative cell numbers quantified by SRB staining at time points optimized for each system (48 h: 3C and CASM3C systems; 72 h: BT and HDF3CGF systems; 96 h: SAg system). SRB was performed by staining cells with 0.1% SRB after fixation with 10% TCA and reading wells at 560 nm.Viability and proliferation of PBMC (T cells) was quantified by Alamar Blue reduction for the SAg and BT systems. For PBMC viability (referred to as PBMC Cytotoxicity within the assay endpoint names), cells were plated (75,000/well in a 96-well plate) and then chemical samples added for 1 h before addition of activators, SEB and TSST-1 (20 ng/mL final concentration each). Cells were incubated for 90 h. Then, Alamar Blue (20 uL/well) (Invitrogen, Cat DAL1100) was added for 6 h, and the plates were read with a fluorescence microplate reader at 546/580 nm (excitation/emission). For PBMC proliferation, cells were plated and activated as above but incubated for only 16 h prior to addition of Alamar Blue. Plates were read after 6 h.
Turning to `C=C1CC/C=C(\C)CC[C@@H]2[C@@H]1CC2(C)C`, the AC50 (in general, the concentration giving half of the maximal activity seen) is 30.5 µM (active).
For the molecule `CCCO[Si](OCCC)(OCCC)OCCC`, the result was inactive.
On the same count and under the same terms, with `CC(C)CCCC(C)(C)O` the entry was “inactive”.
As to `CC(C)(CO)CO`, the outcome was inactive.
Take `C=CC(=O)OCC(CO)(COC(=O)C=C)COC(=O)C=C`: the AC50 was 0.454 µM (active).
On to `CCOC(=O)CCCCCCCCC(=O)OCC`, for which the result was inactive.
`CCCCN(CCO)CCO`: the outcome was inactive.
With `CCCCCCCCCC(=O)OCC`, the outcome was inactive.
The same measure, in the same setting: with `C=C(F)C(=O)OC(C(F)(F)F)C(F)(F)F` the entry was “inactive”.
On to `c1ccc(Sc2ccccc2)cc1`, for which the result was inactive.
On the same count and under the same terms, with `O=S(=O)(O)C(F)(F)C(F)(F)OC(F)(F)C(F)(F)F` the entry was “inactive”.
Regarding `O=S1(=O)CC(Cl)(Cl)C(Cl)(Cl)C1`, the AC50 is 0.457 µM (active).
For `C=C(C)C(N)=O`, the outcome was inactive.
As for `CC/C(=C(\c1ccccc1)c1ccc(OCCN(C)C)cc1)c1ccccc1`, the AC50 is 7.05 µM (active) and 5.81 µM (active).
Take `CC=CC(=O)C1=C(C)C=CCC1(C)C`: the result was inactive.
Still for that read-out and setting: with `CCOC(=O)C=Cc1ccccc1` the entry was “inactive”.
For the molecule `O=C(O)C(F)(F)OC(F)(F)C(F)(F)OC(F)(F)C(F)(F)C(F)(F)C(F)(F)F`, the result was inactive and the AC50 was 48.6 µM (active).
For `CCCCOCCOCCO`, the outcome was inactive.
With `C[C@]12CC[C@@H]3c4ccc(O)cc4CC[C@H]3[C@@H]1CC[C@@H]2O`, the outcome was inactive.
With `OCC(F)(OC(F)(F)C(F)(OC(F)(F)C(F)(F)C(F)(F)F)C(F)(F)F)C(F)(F)F` (stereo not given), the outcome was inactive and the AC50 is 1.1 µM (active).
On to `c1ccc2c(c1)-c1ccc3ccc4cccc5cc-2c1c3c45`, for which the AC50 was 2.76 µM (active).
Turning to `CC(=O)c1ccc(C)cc1`, the result was inactive.
On to `O=C(O)C(F)(F)C(F)(F)C(F)(F)C(F)(F)C(F)(F)C(F)(F)C(F)(F)C(F)F`, for which the result was inactive.
Still for that read-out and setting: with `CCn1cc(C(=O)O)c(=O)c2ccc(C)nc21` the entry was “inactive”; with `C#C[C@]1(O)CC[C@H]2[C@@H]3CCc4cc(O)ccc4[C@H]3CC[C@@]21C`, “inactive”.
Same read-out and setting: with `Nc1ccc(N)c([N+](=O)[O-])c1` the entry was “inactive”; with `O=C1OC2(c3ccc(O)cc3Oc3cc(O)ccc32)c2ccccc21`, “inactive”.
As for `O=C(c1ccc(OCCN2CCCCC2)cc1)c1c(-c2ccc(O)cc2)sc2cc(O)ccc12`, the AC50 was 16.6 µM (active).
For `CC(=O)CCC=C(C)CCC=C(C)C`, the result was inactive.
The same measure, in the same setting: with `NC(=O)c1c(Cl)cccc1Cl` the entry was “inactive”; with `CCCCCCCC1CCCC1=O` (stereo not given), “inactive”; with `CC(=O)OCC=C(C)CCC=C(C)CCC=C(C)C`, “inactive”.
On the same count and under the same terms, with `c1ccc(OCCOc2ccccc2)cc1` the entry was “inactive”.
As for `CC1=CC(C)C(C=O)C(C)C1` (stereo not given) (tested in a mixture with another compound), the result was inactive.
On the same count and under the same terms, with `CC(=O)OC(C)(C)C1CC=C(C)CC1` (stereo not given) the entry was “inactive”; with `CC1(C)[C@H](C=C(Cl)Cl)[C@H]1C(=O)OCc1cccc(Oc2ccccc2)c1`, “inactive”; with `C=C(C)C(=O)OCCC(F)(F)C(F)(F)C(F)(F)C(F)(F)C(F)(F)C(F)(F)C(F)(F)C(F)(F)F`, “inactive”.
As to `CCC(=O)OCC=Cc1ccccc1`, the result was inactive.

The values are drawn from PubChem BioAssay (EPA / NIEHS).
